For 15 compounds, growth results are on record in PubChem BioAssay (NCI).

Test systems include SK-MEL-2 melanoma; SN12C renal; UO-31 renal; TK-10 renal; ACHN renal; CAKI-1 renal; A498 renal; CCRF-CEM leukemia; MOLT-4 leukemia.
Holding throughout (assay): NCI-60 one-dose screen, 48 h (100 = growth as untreated, 0 = no growth, -100 = all killed)
Conditions in all cases: 10 µM

The panel holds about 83,000 compounds, 20% with a hit somewhere; the sample as a whole holds those more often.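 Testing used 96-well plates and a 48-hour single-concentration exposure. Example: -40 means 40% of the starting cells died.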 Values without a mark were called inactive. Active and inactive are the calls of the source. The calls were made as follows: active = growth percent below 10; inactive = the rest.

In the case of `Clc1ccc(-c2nc(-c3cccs3)cn3ccnc23)cc1`, the growth in the assay on SK-MEL-2 melanoma is 70.6%; in the assay on SN12C renal, 85.3%; with UO-31 renal, 45.9%; in the assay with TK-10 renal it was 60.7%; in the assay on ACHN renal, 91.2%; in the assay with CAKI-1 renal it was 59%. The growth in the assay with A498 renal is 90.5%; in the assay on CCRF-CEM leukemia, 65.3%; in the assay with MOLT-4 leukemia, 62.4%.

Turning to `CCOC(=O)c1cc(-c2ccccc2)nc(N)n1`, the growth in the assay on SK-MEL-2 melanoma was 110%; with SN12C renal it was 94.6%; in the assay on UO-31 renal it was 79.1%; with TK-10 renal, 127%; in the assay with ACHN renal, 92.7%; in the assay with CAKI-1 renal it was 94%. The growth is 86.5% with A498 renal, 98.7% in the assay with CCRF-CEM leukemia and 108% in the assay on MOLT-4 leukemia.

Consider `COc1cccc(-c2nnc(COc3ccc(-c4nc5ccc(C)cc5[nH]4)cc3OC)o2)c1`, for which the growth in the assay on SK-MEL-2 melanoma is 98.8%; in the assay on SN12C renal it was 72.6%; in the assay with UO-31 renal, 88.2%; in the assay on TK-10 renal it was 102%; in the assay on ACHN renal it was 25.9%; with CAKI-1 renal, 94.4%. In addition, the growth with A498 renal is 71.3%; in the assay on CCRF-CEM leukemia, 2.49% (active); with MOLT-4 leukemia, 25.6%.

In the case of `COc1ccc(-c2[nH]ncc2-c2cc(OC)c(OC)c(OC)c2)cc1`, the growth in the assay with SK-MEL-2 melanoma was -2.39% (active); in the assay on SN12C renal, 20.8%; in the assay on UO-31 renal it was 11.6%; in the assay on TK-10 renal it was 44.7%; in the assay with ACHN renal, 14.8%; in the assay with CAKI-1 renal, 6.08% (active). The growth is -19.9% (active) in the assay with A498 renal, 2.66% (active) in the assay with CCRF-CEM leukemia and -6.22% (active) in the assay with MOLT-4 leukemia.

For the compound `O=C(NNc1nc(N2CCCC2)nc(N2CCCC2)n1)c1ccccc1`, the growth in the assay with SK-MEL-2 melanoma is 101%; with SN12C renal, 100%; in the assay on UO-31 renal, 81.7%; in the assay on TK-10 renal, 114%; in the assay on ACHN renal, 102%; with CAKI-1 renal, 116%. Besides, the growth is 102% in the assay with A498 renal, 103% in the assay with CCRF-CEM leukemia and 68.4% in the assay with MOLT-4 leukemia.

With `Fc1ccc(-c2cc(C(Cl)Cl)no2)cc1`, the growth in the assay with SK-MEL-2 melanoma was 116%; with SN12C renal it was 97.6%; in the assay with UO-31 renal, 78.7%; in the assay on TK-10 renal, 131%; in the assay on ACHN renal, 102%; in the assay with CAKI-1 renal, 84.9%. The results for the growth in the assay on A498 renal, in the assay on CCRF-CEM leukemia and in the assay with MOLT-4 leukemia were 99.3%, 93.1% and 108%, respectively.

With `CCN(CC)CCn1c(=N)n(CC(O)c2ccc(Cl)c(Cl)c2)c2ccccc21` (stereo not given), the growth in the assay on SK-MEL-2 melanoma was 96.8%; in the assay on SN12C renal, 83.3%; in the assay on UO-31 renal it was 64.3%; in the assay with TK-10 renal, 87.1%; in the assay on ACHN renal, 71.5%; in the assay on CAKI-1 renal it was 75.4%. The results for the growth in the assay with A498 renal, in the assay on CCRF-CEM leukemia and with MOLT-4 leukemia were 52.5%, 78.9% and 79.7%, respectively.

As for `CCOC(=O)c1ccc(N(C=O)CCC(=O)CCl)cc1`, the growth in the assay on SK-MEL-2 melanoma is 15.3%; in the assay with SN12C renal it was 7.96% (active); with UO-31 renal it was -86.3% (active); in the assay on TK-10 renal, -18% (active); with ACHN renal, -37.4% (active); in the assay on CAKI-1 renal it was -19.9% (active). Moreover, the results for the growth in the assay on A498 renal, with CCRF-CEM leukemia and in the assay on MOLT-4 leukemia were -13.5% (active), -31.4% (active) and -13.7% (active), respectively.

Take `COc1cccc2c1C(=O)c1c(O)c3c(c(O)c1C2=O)C[C@@](O)(C(=O)COC(=O)c1ccccc1)C[C@@H]3OC1CC(N)C(O)C(C)O1` (stereo not given in full): the growth with SK-MEL-2 melanoma was -92% (active); in the assay with SN12C renal, -86% (active); in the assay with UO-31 renal, -93.1% (active); in the assay with TK-10 renal, -79.8% (active); in the assay with ACHN renal, -95.6% (active); in the assay on CAKI-1 renal, -89.3% (active). The figures for the growth with A498 renal, in the assay on CCRF-CEM leukemia and with MOLT-4 leukemia were -66.2% (active), -54% (active) and -66% (active), respectively.

Regarding `FC(F)(F)c1ccc(-c2cnc(Cl)nc2NC2CCCCCC2)cc1`, the growth in the assay with SK-MEL-2 melanoma is -4.24% (active); in the assay with SN12C renal, 18.2%; with UO-31 renal, 23.5%; in the assay on TK-10 renal it was 32.1%; with ACHN renal, 5.68% (active); in the assay with CAKI-1 renal it was 67.5%. Further, the growth in the assay on A498 renal was 89.9%; in the assay on CCRF-CEM leukemia, 26.3%; in the assay on MOLT-4 leukemia, 85.1%.

For `Cc1ccc([P+](Cc2ccc([N+](=O)[O-])cc2)(c2ccc(C)cc2)c2ccc(C)cc2)cc1`, the growth with SK-MEL-2 melanoma is -21.6% (active); in the assay on SN12C renal it was 67.6%; in the assay with UO-31 renal, 70.5%; in the assay on TK-10 renal it was 49.1%; in the assay on ACHN renal it was 97.5%; in the assay on CAKI-1 renal, 94.7%. For the same compound, the growth was 65.6% with A498 renal, 24.5% with CCRF-CEM leukemia and 52.4% in the assay with MOLT-4 leukemia.

On to `FC(F)(F)c1ccc(-c2cnc(Cl)nc2NCc2cc(C(F)(F)F)cc(C(F)(F)F)c2)cc1`, for which the growth in the assay on SK-MEL-2 melanoma was -21.6% (active); in the assay on SN12C renal it was 12.4%; in the assay on UO-31 renal, -9.98% (active); in the assay with TK-10 renal it was 21.8%; with ACHN renal it was 2.83% (active); with CAKI-1 renal it was 1.18% (active). Also, the growth in the assay with A498 renal was -4.04% (active); in the assay on CCRF-CEM leukemia, 18.8%; with MOLT-4 leukemia, 21.1%.

For `Cc1ccc2nc3[nH]c(=O)[nH]c(=O)c3c(N)c2c1`, the growth in the assay on SK-MEL-2 melanoma is 98%; with SN12C renal, 72.6%; with UO-31 renal, 54.9%; in the assay with TK-10 renal it was 78.2%; in the assay on ACHN renal, 60.2%; in the assay with CAKI-1 renal, 58%. For the same compound, the growth with A498 renal was 115%; in the assay with CCRF-CEM leukemia, 77.7%; with MOLT-4 leukemia, 86.6%.

For `CCCCCCCCCCCCCC[n+]1ccccc1`, the growth is -78% (active) with SK-MEL-2 melanoma; -41.8% (active) with SN12C renal; 5.61% (active) in the assay with UO-31 renal; -70.4% (active) in the assay with TK-10 renal; 4.31% (active) in the assay on ACHN renal; -43.8% (active) in the assay with CAKI-1 renal. For the same compound, the figures for the growth in the assay with A498 renal, in the assay on CCRF-CEM leukemia and in the assay on MOLT-4 leukemia were 7.27% (active), -42.2% (active) and -51.9% (active), respectively.

As for `Cc1ccc(C)c2c1sc1nc3n[nH]c(N)c3c(=N)n12`, the growth in the assay with SK-MEL-2 melanoma is 96.1%; with SN12C renal it was 104%; with UO-31 renal, 85.8%; with TK-10 renal, 116%; in the assay with ACHN renal, 101%; in the assay on CAKI-1 renal it was 90.5%. The growth in the assay with A498 renal is 103%; in the assay on CCRF-CEM leukemia, 97.3%; with MOLT-4 leukemia, 96%.
